# Assay results as given in ChEMBL document CHEMBL1857833, “Screening and optimization of specific chemical series against human African Trypanosomiasis (HAT)”.
# “And” between values parts separate entries of the source, which are not always exact repeats. Identical values can stand only once. The whole screen tested about 4,400 compounds, of which about 390 (8.9%) showed an effect of 50% or more. The sample holds strong results, similar compounds and a random draw of the others, so the mix is not that of the screen.
# Tested on: Trypanosoma brucei
# Assay: DNDI: Inhibition of Human African Trypanosomiasis, SBRI 427, in vitro at 2 ug.mL-1
# Type: functional
row,Compound,% inhibition
1,O/N=C(\NCc1cccs1)c1cccnc1Oc1ccc2oc3ccccc3c2c1,75%
2,CCN(CCC#N)Cc1coc(-c2ccc(C(F)(F)F)cc2)n1,-3%
3,CSc1ccc(Oc2nc(C)ccc2/C(=N/O)NC2CCCC2)cc1C,88%
4,Cc1cccc(Oc2ncccc2/C(=N/O)NCc2ccncc2)c1C,5%
5,Cc1ccccc1-c1nc(CN(C)Cc2ccco2)co1,2%
6,COCC(C)N/C(=N\O)c1cccnc1Oc1ccccc1OC(C)C (stereo unspecified),-8%
7,COc1ccc(-c2nc(Cn3ccnc3C(C)C)co2)cc1,29%
8,Cc1ccc(/C(N)=N/O)c(Oc2c(F)c(F)cc(F)c2F)n1,4%
9,CN(/C(=N\O)c1ccnc(Oc2ccc(F)c(F)c2)c1)C1CCCCC1,35%
10,COc1cccc(CNCc2coc(-c3ccccc3C)n2)c1,15%
11,Cc1cc(C)n(/C(=N\O)c2ccc(Oc3ccc(Cl)cc3)nc2)n1,-5%
12,COc1ccc(Oc2ncccc2/C(=N/O)NCC(C)C)cc1,-7%
13,C=CCc1ccc(Oc2nc(C)ccc2/C(=N/O)NCc2ccco2)c(OC)c1,63%
14,C=CCc1ccc(Oc2ccc(/C(=N/O)NCc3ccncc3)cn2)c(OC)c1,80%
15,Cc1ccc2cccc(Oc3cc(/C(=N/O)NCc4cccs4)ccn3)c2n1,6%
16,COc1ccccc1CN/C(=N\O)c1ccc(C)nc1Oc1ccc(Cl)cc1,3%
17,Cc1cc(C)cc(CN/C(=N\O)c2ccc(C)nc2OCc2ccccn2)c1,80%
18,CCOc1ccc(-c2nc(CNc3ccnn3CC)co2)cc1,-10%
19,CCOC(=O)N1CCN(Cc2coc(-c3ccccc3Cl)n2)CC1,8%
20,C=CCc1ccc(Oc2nc(C)ccc2/C(=N/O)N2CCSCC2)c(OC)c1,48%
21,COc1cc(-c2nc(CN3CC[C@H]4CCCC[C@@H]4C3)co2)cc(OC)c1OC,-12%
22,Cc1cc(C)cc(CN/C(=N\O)c2ccnc(Oc3cccc(F)c3)c2)c1,11%

row,Compound,% inhibition
1,COc1cc(C)ccc1Oc1nc(C)ccc1/C(=N/O)NCc1ccccc1,99%
2,O/N=C(\NCc1ccccc1)c1cccnc1Oc1cc(Cl)ccc1Cl,100%
3,Cn1nc(C(C)(C)C)cc1NCc1coc(-c2cccc3ccccc23)n1,25%
4,O/N=C(\NC1CCCCC1)c1ccc(Oc2ccc(Cl)cc2)nc1,93%
5,Cc1ccc(Oc2nc(C)ccc2/C(=N/O)NCc2ccccc2C)c(C)c1,43%
6,Fc1ccc(N2CCN(Cc3coc(-c4ccco4)n3)CC2)cc1,13%
7,CCCCN(CCC#N)Cc1coc(-c2ccccc2OCC)n1,-9%
8,CCOc1ccccc1-c1nc(CNC23C[C@H]4C[C@@H](C2)C[C@@H](C3)C4)co1,9%
9,COc1ccc(NCc2coc(-c3ccc(OC)cc3)n2)cc1,9%
10,C#CCNCc1coc(-c2cccc(C)c2)n1,24%
11,Cc1ccc(/C(=N/O)NCC2CC2)c(Oc2ccc(F)cc2)n1,33%
12,COc1ccc(N(C)Cc2coc(-c3ccc(F)cc3)n2)cc1,-2%
13,FC(F)(F)c1ccc(-c2nc(Cn3ccnc3-c3ccccc3)co2)cc1,-8%
14,CN(Cc1ccco1)/C(=N\O)c1cccnc1OCc1ccccc1F,5%
15,Cc1cccc(N2CCN(Cc3coc(-c4ccccc4Cl)n3)CC2C)c1 (stereo unspecified),-10%
16,CC(C)N1CCN(/C(=N\O)c2cccnc2Oc2cccc(C(F)(F)F)c2)CC1,101%
17,COc1ccc(CN/C(=N\O)c2ccc(Oc3cccc4c3CCCC4)nc2)cc1,32%
18,CC1CCC(N/C(=N\O)c2cccnc2Oc2c(F)cccc2F)CC1 (stereo unspecified),99%
19,COCC(C)N/C(=N\O)c1ccnc(Oc2cccc(C(C)C)c2)c1 (stereo unspecified),71%
20,COCCN(CCOC)Cc1coc(-c2ccc(O)cc2)n1,38%
21,O/N=C(\NCc1cccnc1)c1cccnc1Oc1ccc(Cl)cc1,4%
22,Cc1cc(Oc2ccc(/C(=N/O)N3CCSCC3)cn2)cc(C(C)C)c1,4%

row,Compound,% inhibition
1,CC(C)C(C)NCc1coc(-c2cccc(F)c2)n1 (stereo unspecified),8% and 16%
2,CCOc1cccc(-c2nc(CN3CCCCC3)co2)c1,-5%
3,CCOc1cccc(-c2nc(CNCCN3CCCC3)co2)c1,-12%
4,Cc1ccc(Oc2ncccc2/C(=N/O)NCc2cc(F)ccc2F)c2c1CCC2,28%
5,N/C(=N/O)c1cccnc1Oc1ccc2ccccc2c1,-3%
6,Cc1cccc(Oc2nc(C)ccc2/C(=N/O)N2CCN(c3ccc(F)cc3)CC2)c1,12%
7,CC1CC(C)CN(Cc2coc(-c3ccc(Br)cc3)n2)C1 (stereo unspecified),-5%
8,Fc1ccc(-c2nc(CNCc3ccccc3C(F)(F)F)co2)cc1,18%
9,CC1CCCC(NCc2coc(-c3ccccc3Br)n2)C1C (stereo unspecified),98%
10,O/N=C(/c1ccc(Oc2ccc3ccccc3c2)nc1)N1CCCCC1,12%
11,Cc1ccc(/C(=N/O)N2CCC(N(C)C)C2)c(Oc2ccc3ccccc3c2)n1 (stereo unspecified),20%
12,CCOc1ccc(-c2nc(CNc3ccc(OC)cc3)co2)cc1,-21%
13,Cc1cccc(Oc2nc(C)ccc2/C(N)=N/O)c1,-4%
14,O/N=C(/c1ccc(Oc2ccc(Cl)cc2)nc1)N1CCCCCC1,-7%
15,Cc1ccc(/C(=N/O)N2CCSCC2)c(OCc2cccc(F)c2)n1,-17%
16,Cc1ccc(-c2nc(CNCc3ccccc3)co2)cc1,-10%
17,Cc1ccc(/C(=N/O)N2CCCCC2)c(Oc2cccc(F)c2)n1,16%
18,Cc1cn(/C(=N\O)c2ccc(Oc3ccc4oc5ccccc5c4c3)nc2)cn1,16%
19,O/N=C(\NC1CCCC1)c1ccc(Oc2ccc(Cl)cc2)nc1,98%
20,CC(C)(C)COc1ncccc1/C(=N/O)N1CCCC1,0%
21,COc1ccc(Oc2ncccc2/C(=N/O)N(C)C2CCCCC2)cc1,-15%
22,Cc1ccc(/C(=N/O)NC2CCC2)c(Oc2ccc(Cl)cc2)n1,-9%

row,Compound,% inhibition
1,COc1ccc(Oc2cc(/C(=N/O)NCC(C)C)ccn2)cc1,93%
2,Cc1ccc(/C(=N/O)N2CCCC2C)c(Oc2cccc(C(C)C)c2)n1 (stereo unspecified),0%
3,O/N=C(\NCc1ccccc1)c1cccnc1Oc1ccc(-n2cncn2)cc1,21%
4,Cc1cccc(N2CCN(Cc3coc(-c4ccccc4F)n3)CC2)c1C,-33%
5,COCCN/C(=N\O)c1ccc(Oc2cc(C)cc(C(C)C)c2)nc1,17%
6,CC1(C)Cc2cccc(Oc3ccc(/C(=N/O)NCC4CCCCC4)cn3)c2O1,34%
7,CC1CCC(N/C(=N\O)c2ccc(Oc3ccc(Cl)cc3)nc2)CC1 (stereo unspecified),88%
8,O/N=C(\NC1CCCC1)c1ccnc(Oc2ccc(Cl)cc2)c1,93%
9,CCOc1ccccc1Oc1ncccc1/C(=N\O)NCc1ccncc1,0%
10,Brc1ccc(-c2nc(CNCCN3CCCCC3)co2)cc1,43%
11,CC1CCc2ccccc2N1/C(=N\O)c1cccnc1OCC(C)(C)C (stereo unspecified),84%
12,COc1ccccc1CN/C(=N\O)c1ccc(C)nc1Oc1cc(Cl)ccc1Cl,100%
13,Cc1ccccc1-c1nc(CN2CCN(c3ccc(F)cc3)CC2)co1,-10%
14,CSc1ccc(Oc2nc(C)ccc2/C(=N/O)NCCN(C)C)cc1C,-3%
15,c1csc(-c2nc(CN3CCCCCCC3)co2)c1,3%
16,Cc1ccc(/C(=N/O)NCCN2CCCC2)c(Oc2cccc(F)c2)n1,-3%
17,COCCN(Cc1coc(-c2ccc(OC)cc2)n1)C(C)C,-10%
18,O/N=C(/c1ccc(Oc2cc(Cl)ccc2Cl)nc1)N1CCC2CCCCC2C1 (stereo unspecified),-2%
19,CN(Cc1cccnc1)/C(=N\O)c1ccnc(Oc2cccc(F)c2)c1,2%
20,Cc1ccc(-c2nc(Cn3cc(C)nc3C)co2)cc1,18%
21,N/C(=N\O)c1ccnc(Oc2cc(Cl)ccc2Cl)c1,20%
22,Clc1ccc(-c2nc(CNCCCN3CCCC3)co2)c(Cl)c1,98%

row,Compound,% inhibition
1,CC(C)(C)c1ccc(CNCc2coc(-c3cccc4ccccc34)n2)cc1,-1%
2,CCC(CC)NCc1coc(-c2ccc(OC)cc2)n1,-11%
3,Cc1ccccc1NCc1coc(-c2ccccc2F)n1,-5%
4,O/N=C(\NCCN1CCOCC1)c1cccnc1Oc1ccc2c(c1)CCCC2,8%
5,Cc1ccc(/C(=N/O)NC2CCC(C)CC2)c(Oc2ccc3oc4ccccc4c3c2)n1 (stereo unspecified),3%
6,O/N=C(\NCc1ccccn1)c1cccnc1Oc1cc(Cl)ccc1Cl,0%
7,CCCCN(Cc1coc(-c2ccccc2Cl)n1)c1ccccc1,10%
8,CC1CCC(N/C(=N\O)c2cccnc2Oc2ccc(-n3cncn3)cc2)CC1 (stereo unspecified),98%
9,COc1ccc(-c2nc(CN(Cc3ccccn3)Cc3ccccn3)co2)cc1,46%
10,COc1ccc(Oc2nc(C)ccc2/C(=N/O)NCc2ccccc2F)cc1,-6%
11,Fc1cccc(-c2nc(CN(Cc3ccccn3)Cc3ccccn3)co2)c1,4%
12,Cc1cc(Oc2ccc(/C(=N/O)NCc3ccccc3)cn2)cc(C(C)C)c1,14%
13,COc1ccccc1Oc1ncccc1/C(=N/O)N1CCOCC1,16%
14,CCCN(Cc1coc(-c2cc(OC)c(OC)c(OC)c2)n1)c1ccccc1,1%
15,CCC(CC)N/C(=N\O)c1ccc(C)nc1Oc1cc(C)cc(C(C)C)c1,15%
16,COc1cccc(-c2nc(CN3CCN(c4ccccc4)CC3)co2)c1,15%
17,CCc1ccc(Oc2ncccc2/C(=N/O)NCc2ccccc2C)cc1,99%
18,Cc1cc(Oc2ccc(/C(=N/O)NC3CCC(C)CC3)cn2)cc(C(C)C)c1 (stereo unspecified),19%
